These results are taken from PubChem BioAssay (Tox21).

Inconclusive results are not listed. Values without a mark were called inactive. Calls of active or inactive are those of the source. The call rests on the fitted dose curve; in most records, active means well fitted activation curve with a large enough effect in the signal ratio in the repeat runs (not every such curve was filed as active); inconclusive means weak or mixed curves, or effect the other way; inactive means flat fitted curve, though single readings scatter; the % refers to the signal ratio.
On the % scale 0 is the no-effect control and ±100 the full control effect; potency means the concentration at half of the fitted maximal effect.

Estrogen receptor beta (Homo sapiens), sequence (Q92731 whole entry, looked up): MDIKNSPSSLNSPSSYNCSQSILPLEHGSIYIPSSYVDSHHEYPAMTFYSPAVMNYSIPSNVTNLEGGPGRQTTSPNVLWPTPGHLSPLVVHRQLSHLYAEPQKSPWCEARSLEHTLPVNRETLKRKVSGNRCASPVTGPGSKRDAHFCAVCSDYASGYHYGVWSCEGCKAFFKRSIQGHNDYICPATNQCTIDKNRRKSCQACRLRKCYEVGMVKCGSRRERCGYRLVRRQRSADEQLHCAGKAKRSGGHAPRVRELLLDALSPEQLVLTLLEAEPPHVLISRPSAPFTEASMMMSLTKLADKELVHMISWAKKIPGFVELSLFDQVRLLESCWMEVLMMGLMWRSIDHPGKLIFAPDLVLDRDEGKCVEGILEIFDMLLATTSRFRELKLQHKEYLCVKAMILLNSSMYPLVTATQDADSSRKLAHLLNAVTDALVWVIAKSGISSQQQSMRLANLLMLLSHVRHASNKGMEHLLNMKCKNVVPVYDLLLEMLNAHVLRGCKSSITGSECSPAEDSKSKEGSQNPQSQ

The assay addresses Estrogen receptor beta (Homo sapiens) (UniProt Q92731). The assay can be described thus: qHTS assay to identify small molecule agonists of the estrogen receptor beta (ER-beta) signaling pathway (AID 1259377). The note with it: ER-beta-UAS-bla HEK293T, beta-lactamase FRET ratio, 16 h; series mostly up to 92.4 µM; activation: at the top concentration. The text has this: U.S. Tox21 Program National Center for Advancing Translational Sciences [NCATS] NIH Chemical Genomics Center [NCGC] U.S. Environmental Protection Agency [EPA] National Institutes of Environmental Health Sciences [NIEHS] National Toxicology Program [NTP] U.S. Food and Drug Administration [FDA] Tox21 Assay Overview: Estrogen receptor (ER), a nuclear hormone receptor, plays an important role in development, metabolic homeostasis and reproduction. Two subtypes of ER, ER-alpha and ER-beta, have similar expression patterns with some uniqueness in both types. Endocrine disrupting chemicals (EDCs) and their interactions with steroid hormone receptors like ER causes disruption of normal endocrine function. To identify the compounds that activate ER signaling, an ER beta-UAS-bla GripTite cell line (Life technologies, Madison, WI, USA) containing a beta-lactamase reporter gene under the control of an Upstream Activator Sequence (UAS) was used to screen Tox21 10K compound library.
Tox21 Assay Protocol Summary: ER-beta-UAS-bla HEK293T cells were dispensed at 2,000 cells/5 uL of assay medium containing 2% charcoal stripped FBS per well into black wall/clear-bottom 1536-well plates using a Multidrop Combi (ThermoFisher Scientific, Waltham, MA) dispenser. After the assay plates were incubated at a 37C and 5% CO2 for 6 hr, 23 nL of compounds dissolved in DMSO, positive controls or DMSO only was transferred to the assay plate by a Pintool station (Kalypsys, San Diego, CA). The plates were incubated at 37C and 5% CO2 for 16 hr. Then 1 uL of LiveBLAzerTM B/G FRET substrate was added using a BioRAPTR FRD (Flying Reagent Dispenser, Aurora Discovery, San Diego, CA). After the plates were incubated at room temperature for 2 hours, fluorescence intensity was measured by an Envision plate reader (PerkinElmer, Shelton, CT).
Consider `CN(C)CCOC(c1ccccc1)c1ccccc1` (tested in a mixture with another compound), for which the “activation” value is -0.379%.

`CCN(CC)CCOc1ccc(C(O)(Cc2ccc(Cl)cc2)c2ccc(C)cc2)cc1` (stereo not given): the “activation” value was -3.1% [at 42.5 µM].

In the case of `N[C@@H](CSSC[C@H](N)C(=O)O)C(=O)O`, the activation is 5.41% [at 0.348 µM].

Turning to `COC(=O)CC#N`, the “activation” value is -1.18%.

Regarding `CCC(C)(C)c1cc(O)c(C(C)(C)CC)cc1O`, the “activation” value is -3.5%.

On to `Cc1nc(Nc2ncc(C(=O)Nc3c(C)cccc3Cl)s2)cc(N2CCN(CCO)CC2)n1`, for which the “activation” value was -1.52% [at 42.5 µM].

Turning to `CC[N+](CC)(CC)Cc1ccccc1`, the “activation” value is -0.63%.

As for `O=C1NC2CCCCN2C12CCN(CCCN1c3ccccc3CCc3ccc(Cl)cc31)CC2` (stereo not given), the “activation” value is -0.215% [at 42.5 µM].

For `CCN(CC)CCOC(=O)C1(C2CCCCC2)CCCCC1`, the “activation” value was 0.44% [at 42.5 µM].

As to `CCc1ccc(O)c(C(C)(C)C)c1`, the “activation” value is 15.1%.

`COC(=O)NCCC[Si](OC)(OC)OC`: the “activation” value is 0.128%.

As for `COC(=O)[C@]1(C)CCC[C@@]2(C)[C@H]1CC=C1C=C(C(C)C)CC[C@@H]12`, the “activation” value was -1.4%.

Turning to `COc1ccc2sc(C(=O)Nc3nnn[nH]3)c(OC(C)C)c2c1`, the “activation” value is -10.5%.

Turning to `CCCCNc1c(C(=O)OCC)c(C)nc2c1cnn2CC`, the “activation” value is 0.641% [at 42.5 µM].

Take `Oc1ccc(-c2ccc(O)cc2)cc1`: the Potency was 2.75 µM (active).

With `CCN=C1C=CC(=C(c2ccc(N(CC)CC)cc2)c2ccc(N(CC)CC)cc2)c2ccccc21`, the “activation” value is -6.34%.

Consider `CCCCCCCC/C=C/CCCOC(C)=O`, for which the “activation” value is 0.229%.

With `Cc1cn[nH]c1`, the “activation” value was -2.52% [at 42.5 µM].

As to `CO[C@H]1C=CO[C@@]2(C)Oc3c(C)c(O)c4c(O)c(cc(O)c4c3C2=O)NC(=O)/C(C)=C\C=C/[C@H](C)[C@H](O)[C@@H](C)[C@@H](O)[C@@H](C)[C@H](OC(C)=O)[C@@H]1C`, the “activation” value is -3.51%.

For `CCOCN(C(=O)CS(=O)(=O)O)c1c(C)cccc1CC`, the “activation” value was 0.203%.

Take `CC1(C)COCN1`: the “activation” value was 5.73%.

With `O=S(O)O`, the activation is -0.957% [at 19 µM].

With `c1ccc(Nc2cccc3ccccc23)cc1`, the Potency entry is “inactive”.

Regarding `CN(C)c1ccc(N=Nc2ccccc2C(=O)O)cc1`, the “activation” value was -8.06%.

`CC(C)(C)C1=CC(=O)C=C(C(C)(C)C)C1=O`: the “activation” value was 4.14%.

Consider `O=C(O)CCCCCCC(=O)O`, for which the “activation” value was -0.19%.

`CC(C)(c1cc(Br)c(OCCO)c(Br)c1)c1cc(Br)c(OCCO)c(Br)c1`: the “activation” value was -6.43%.

For `CC(C)(C)c1cc(CCC(=O)NCCCCCCNC(=O)CCc2cc(C(C)(C)C)c(O)c(C(C)(C)C)c2)cc(C(C)(C)C)c1O`, the “activation” value was -1.13%.

With `O=C1C=CC(=O)N1c1ccccc1`, the “activation” value was -8.43%.

For `CCCCCCCC(C)=O`, the “activation” value was -1.57%.

In the case of `CC(C(O)c1ccccc1)N(C)CCOC(c1ccccc1)c1ccccc1` (stereo not given), the “activation” value was -4.18% [at 42.5 µM].

`COCC(=O)O[C@]1(CCN(C)CCCc2nc3ccccc3[nH]2)CCc2cc(F)ccc2[C@@H]1C(C)C`: the “activation” value is -8.62% [at 42.5 µM].

Take `COc1ccccc1OCCNCC(O)COc1cccc2[nH]c3ccccc3c12` (stereo not given): the “activation” value was 1.24% [at 42.5 µM].

On to `Cc1c(C)n(Cc2ccccc2)c2ccc(C(=O)OCCN(C)C)cc12`, for which the “activation” value was -3.07% [at 42.5 µM].

Turning to `CC1=CCC(=O)O1`, the “activation” value is 10.3%.

Take `Clc1cc(Cl)c(-c2c(Cl)c(Cl)cc(Cl)c2Cl)cc1Cl`: the “activation” value was 1.96% [at 42.5 µM].

With `CCCCCCCCCC(=O)N(C)C`, the “activation” value was -0.737%.

For `C=CC(=O)OCC(O)COc1ccccc1` (stereo not given), the “activation” value was -3.68%.

Regarding `COc1ccccc1C=O`, the “activation” value is 0.0356%.

For the molecule `CC1=CP(=O)(c2ccccc2)CC1` (stereo not given), the “activation” value was -0.201%.
